14 compounds from PubChem BioAssay (NCATS) can be followed below.

Results filed as inconclusive are left out. Calls of active or inactive are those of the source. The call rests on the fitted dose curve; in most records, active means well fitted curve in the direction sought with a large enough effect; inconclusive means small, poorly fitted or top-dose-only effect, or another doubt; inactive means no such curve, though single readings can be large; an effect the other way counts as inactive or inconclusive.

Experiment [1] in a line: Quantitative High-Throughput drug screen in 47 multiple myeloma cell lines against the NCATS MIPE library collection: Karpas25_ECACC cell viability assay (AID 1918968; further: nearly all actives have a fitted effect of over 35% in size). A digest of the protocol: (§1)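 Myeloma cells (500 per well) were exposed to MIPE 4.0 compounds by pin transfer and incubated 48 hours at 37C, 5% CO2. Viability was read as ATP by CellTiter-Glo luminescence, normalised to DMSO (100%) and media-only (0%) wells.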

Experiment [2] is described as follows: Quantitative High-Throughput drug screen in 47 multiple myeloma cell lines against the NCATS MIPE library collection: KMS27_JCRB cell viability assay (AID 1918970). Further: nearly all actives have a fitted effect of over 30% in size. To be noted: KMS27 myeloma cells, CellTiter-Glo ATP viability, 48 h; viability (% of DMSO): at 45.8 µM (top of the series). Summed up: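 Myeloma cells (500 per well) were exposed to MIPE 4.0 compounds for 48 h at 37 °C, 5% CO2; viability was read as ATP luminescence with CellTiter-Glo, normalized to DMSO-only (100%) and media-only (0%) wells.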

Experiment [3] is described as follows: Quantitative High-Throughput drug screen in 47 multiple myeloma cell lines against the NCATS MIPE library collection: KMS12BM_JCRB cell viability assay (AID 1918971). Further: nearly all actives have a fitted effect of over 35% in size. A digest of the protocol:
(§2)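 Steps: seed 500 cells per well; pin-transfer MIPE 4.0 library; incubate 48 h at 37C, 5% CO2, humidified; add CellTiter-Glo, 5 min room temperature; read luminescence.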

Experiment [4] can be described thus: Quantitative High-Throughput drug screen in 47 multiple myeloma cell lines against the NCATS MIPE library collection: KMS12PE_JCRB cell viability assay (AID 1918972). Further: nearly all actives have a fitted effect of over 30% in size. Summed up:
as §2

A short description of experiment [5]: Quantitative High-Throughput drug screen in 47 multiple myeloma cell lines against the NCATS MIPE library collection: KMS26_JCRB cell viability assay (AID 1918975). Further: nearly all actives have a fitted effect of over 45% in size. A digest of the protocol:
as §2

The nature of experiment [6]: Quantitative High-Throughput drug screen in 47 multiple myeloma cell lines against the NCATS MIPE library collection: MMM1_PLB cell viability assay (AID 1918976). Further: nearly all actives have a fitted effect of over 35% in size. Summed up: (§3)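 Inhibition of viability over 48 h was scored by ATP content (CellTiter-Glo) in 500-cell wells. Zero and full viability were defined by media-only and DMSO-only wells.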
Experiment [7] can be described thus: Quantitative High-Throughput drug screen in 47 multiple myeloma cell lines against the NCATS MIPE library collection: KMS21BM_JCRB cell viability assay (AID 1918974). Particulars: ATP luminescence, 48 h; viability: at 45.8 µM (top of the series). Summed up: as §1
Experiment [8] in a line: Quantitative High-Throughput drug screen in 47 multiple myeloma cell lines against the NCATS MIPE library collection: MOLP8_DSMZ cell viability assay (AID 1918977). Further: nearly all actives have a fitted effect of over 45% in size. A digest of the protocol: as §3
The nature of experiment [9]: Quantitative High-Throughput drug screen in 47 multiple myeloma cell lines against the NCATS MIPE library collection: NCIH929_DSMZ cell viability assay (AID 1918978). Further: nearly all actives have a fitted effect of over 35% in size. Summed up:
as §3

Experiment [10] in a line: Quantitative High-Throughput drug screen in 47 multiple myeloma cell lines against the NCATS MIPE library collection: KMS20_JCRB cell viability assay (AID 1918973). Further: nearly all actives have a fitted effect of over 45% in size. A digest of the protocol: as §1
Potency means the concentration at half of the fitted maximal effect.

As for `CC(C)c1c(C(=O)Nc2ccccc2)c(-c2ccccc2)c(-c2ccc(F)cc2)n1CC[C@H](O)C[C@@H](O)CC(=O)O`, the Potency in experiment [1] is 11.8 µM (active); in experiment [2], 4.69 µM (active); in [3] it was 13.2 µM (active); in experiment [4], 6.62 µM (active); in experiment [6], 8.33 µM (active). Besides, the Potency result in experiment [5] is “inactive”.
As for `O=[N+]([O-])c1ccc(Nc2ccccc2-c2ccccc2)c2nonc12`, in experiment [1], the Potency was 18.7 µM (active).
With `CN1CCN(c2cccc(Nc3nc4c(-c5ccc(S(C)(=O)=O)cc5)cccn4n3)c2)CC1`, in experiment [1], the Potency entry was “inactive”. Moreover, the Potency in experiment [2] was 1.32 µM (active); in experiment [3], 9.35 µM (active); in experiment [4], 0.833 µM (active); in experiment [7], 3.32 µM (active); in experiment [5], 20.9 µM (active); in experiment [6] it was 16.6 µM (active). For the same compound, the results for the Potency in [8] and in experiment [9] were 9.35 µM (active) and 2.64 µM (active), respectively.
`O=C(c1ccc(F)c(F)c1Nc1ccc(I)cc1F)N1CC(O)([C@H]2CCCCN2)C1`: the Potency in experiment [1] is 16.6 µM (active); in [2], 0.264 µM (active); in [3], 23.5 µM (active); in experiment [4], 16.6 µM (active); in [10], 0.372 µM (active); in experiment [5] it was 23.5 µM (active). Further, the Potency in experiment [9] was 14.8 µM (active).
`CCCCCOC(=O)Nc1nc(=O)n([C@@H]2O[C@H](C)[C@@H](O)C2O)cc1F` (some centres undefined): the Potency in experiment [1] was 18.7 µM (active). The Potency entry in experiment [2], in [3], in experiment [4], in experiment [5], in experiment [6] and in experiment [8] was “inactive” throughout.
Regarding `N#CC(=C1Nc2ccccc2S1)c1ccnc(OCc2ccc(CN3CCOCC3)cc2)n1`, the Potency is 0.235 µM (active) in [1]; 0.0264 µM (active) in [2]; 26.4 µM (active) in experiment [3]; 0.059 µM (active) in experiment [4]; 0.0264 µM (active) in experiment [7]; 20.9 µM (active) in experiment [5]. Moreover, the Potency was 14.8 µM (active) in experiment [6] and 4.69 µM (active) in [9].
As for `Cc1ccccc1C(=O)c1ccc(Nc2ccc(Br)cc2N)cc1Cl`, the Potency in [1] was 18.7 µM (active); in experiment [2], 6.62 µM (active); in experiment [3], 14.8 µM (active); in [4], 7.43 µM (active); in experiment [10], 14.8 µM (active); in experiment [5], 5.26 µM (active). Moreover, the Potency in experiment [9] is 23.5 µM (active).
Regarding `CNC(=O)c1cc(COc2nnc(Nc3ccc(Cl)cc3)c3ccoc23)ccn1`, the Potency result in experiment [1], in experiment [2], in experiment [10] and in experiment [9] was “inactive” each time. Further, the Potency in experiment [3] was 26.4 µM (active); in [4], 6.62 µM (active).
For `O=S(=O)(NCCNCC=Cc1ccc(Br)cc1)c1cccc2cnccc12`, the Potency in experiment [1] was 9.35 µM (active); in [2], 13.2 µM (active); in [3] it was 16.6 µM (active); in experiment [4], 16.6 µM (active); in [10] it was 11.8 µM (active); in [5], 13.2 µM (active). The Potency is 20.9 µM (active) in experiment [6] and 14.8 µM (active) in experiment [9].
`COc1ccc2ccc(=O)oc2c1CC=C(C)C`: the Potency was 20.9 µM (active) in experiment [1]; 18.7 µM (active) in experiment [2]; 13.2 µM (active) in [3]; 20.9 µM (active) in experiment [4]; 10.5 µM (active) in [5]; 8.33 µM (active) in experiment [8]. Further, in [10], the Potency entry is “inactive”.
As for `CCN(CC)CCCCNc1nc2cc(Cl)c(Cl)cc2nc1-c1ccc(-c2cccs2)s1`, the Potency in experiment [1] is 8.33 µM (active); in experiment [2] it was 8.33 µM (active); in [3] it was 16.6 µM (active); in [4], 6.62 µM (active); in experiment [10], 4.69 µM (active); in [5], 13.2 µM (active). The Potency is 9.35 µM (active) in experiment [6], 8.33 µM (active) in experiment [8] and 7.43 µM (active) in [9].
On to `C[C@@H]1O[C@@H](O[C@H]2CC[C@@]3(C)[C@H](CC[C@@H]4[C@H]3C[C@@H](O)[C@]3(C)[C@@H](C5=CC(=O)OC5)CC[C@]43O)C2)C[C@H](O)[C@@H]1O[C@H]1C[C@H](O)[C@H](O[C@H]2C[C@H](O)[C@@H](O)[C@@H](C)O2)[C@H](C)O1` (stereo in doubt), for which the Potency in experiment [1] was 0.241 µM (active); in experiment [2], 0.0959 µM (active); in experiment [3], 0.215 µM (active); in experiment [4] it was 0.054 µM (active); in experiment [7] it was 0.215 µM (active); in experiment [5], 0.27 µM (active). The Potency in experiment [6] was 0.171 µM (active); in [8], 0.152 µM (active); in experiment [9] it was 0.34 µM (active).
For the compound `CNC(=O)c1cc(Oc2ccc(NC(=O)Nc3ccc(Cl)c(C(F)(F)F)c3)c(F)c2)ccn1`, the Potency in experiment [1] is 2.64 µM (active); in experiment [2] it was 7.43 µM (active); in [3] it was 18.7 µM (active); in [4], 4.69 µM (active); in [7] it was 2.96 µM (active); in experiment [5], 23.5 µM (active). Moreover, the Potency in experiment [8] is 13.2 µM (active).
In the case of `Cc1[nH]c(C=C2C(=O)Nc3ccc(S(=O)(=O)N(C)c4cccc(Cl)c4)cc32)c(C)c1C(=O)N1CCN(C)CC1`, the Potency in experiment [1] was 7.43 µM (active); in experiment [2], 5.9 µM (active); in experiment [3], 26.4 µM (active); in experiment [4], 7.43 µM (active); in [10], 5.26 µM (active); in [5], 23.5 µM (active). The Potency in [6] is 18.7 µM (active); in experiment [9] it was 11.8 µM (active).
